Results as given in PubChem BioAssay AID1445 (SRMLSC, 2008).
Hit rate of the full screen: of about 220,000 compounds, about 910 (0.41%) were called active. What follows is part of a selection rich in actives, with near analogues and random picks from the rest. Entries with a potency or affinity are not part of this list. A number with no mark means an inactive call.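 The calls were made as follows: active = primary inhibition above the hit cutoff, then over 50% inhibition at one or more dose response concentrations (cut at about 23% in these data, passing the limit was not always enough); inconclusive = conflicting primary data, or primary hits not chosen for dose response; inactive = low primary inhibition, or under 50% at every dose.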

biological target: Aminopeptidase N (Plasmodium falciparum (isolate 3D7)) (UniProt O96935); experiment: malaria alanyl aminopeptidase activity blockers – biochemical, fluorogenic H-Leu-NHMec substrate, 1536-well (AID 1445); settings: recombinant M1AAP, H-Leu-NHMec fluorogenic kinetic assay; at 30 µM, active compounds read high unless noted;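 also: plate controls were DMSO full reaction for no effect and no enzyme background for full effect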
Sequence (O96935 whole entry, looked up): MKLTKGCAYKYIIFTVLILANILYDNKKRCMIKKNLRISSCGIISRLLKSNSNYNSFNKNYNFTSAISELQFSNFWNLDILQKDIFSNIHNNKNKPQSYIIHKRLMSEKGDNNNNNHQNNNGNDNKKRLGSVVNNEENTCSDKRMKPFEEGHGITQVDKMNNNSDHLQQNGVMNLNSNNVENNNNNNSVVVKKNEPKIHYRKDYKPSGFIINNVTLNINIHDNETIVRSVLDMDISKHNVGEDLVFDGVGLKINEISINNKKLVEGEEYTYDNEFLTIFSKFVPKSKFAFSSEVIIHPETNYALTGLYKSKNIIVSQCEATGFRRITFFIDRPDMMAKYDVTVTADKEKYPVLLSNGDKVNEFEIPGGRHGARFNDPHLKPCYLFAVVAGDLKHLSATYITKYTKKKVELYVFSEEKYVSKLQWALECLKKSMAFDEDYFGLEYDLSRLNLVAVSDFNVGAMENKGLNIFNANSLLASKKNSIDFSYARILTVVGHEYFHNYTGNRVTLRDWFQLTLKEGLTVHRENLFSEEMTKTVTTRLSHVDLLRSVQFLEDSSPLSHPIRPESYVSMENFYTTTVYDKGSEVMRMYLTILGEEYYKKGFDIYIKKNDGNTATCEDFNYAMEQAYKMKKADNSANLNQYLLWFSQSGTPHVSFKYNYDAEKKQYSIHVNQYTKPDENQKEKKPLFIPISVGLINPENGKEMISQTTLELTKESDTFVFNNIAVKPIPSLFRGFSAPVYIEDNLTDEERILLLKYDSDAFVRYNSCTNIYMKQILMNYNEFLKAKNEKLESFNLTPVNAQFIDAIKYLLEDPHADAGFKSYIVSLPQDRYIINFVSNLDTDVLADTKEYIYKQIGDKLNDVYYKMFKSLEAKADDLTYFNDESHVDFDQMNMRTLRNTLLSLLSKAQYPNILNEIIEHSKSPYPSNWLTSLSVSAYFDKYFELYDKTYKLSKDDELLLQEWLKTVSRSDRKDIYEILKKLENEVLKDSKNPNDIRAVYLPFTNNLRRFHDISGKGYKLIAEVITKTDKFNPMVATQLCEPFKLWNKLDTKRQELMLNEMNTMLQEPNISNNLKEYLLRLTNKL

| SMILES | inhibition |
| --- | --- |
| O=C(Cc1c(Cl)cccc1Cl)NCCc1ccc(Cl)cc1 | 13.8% |
| Cc1ccc(CSCC(=O)N/N=C/c2sccc2C)cc1 | -0.66% |
| COc1ccccc1N1CCN(C(c2ccc(N(C)C)cc2)c2nnnn2CCc2ccccc2)CC1 (stereo not given) | -7.04% |
| CCN(Cc1ccncc1)C(=O)CCc1nnc(CCc2ccccc2OC)o1 | -2.71% |
| O=C(CSc1nnc(-c2cc3ccccc3cc2O)n1Cc1ccco1)N1CCc2ccccc2C1 | 10.2% |
| COc1ccc(N=C2NC(=O)/C(=C/c3ccco3)S2)cc1 | 7.45% |
| COc1ccc2c(c1)C=C(CN1CCN(C(C)C)C(CCO)C1)CO2 (stereo not given) | -13.9% |
| Cc1nc2cc(NC(=O)c3ccc(N4C(=O)CCC4=O)cc3)ccc2s1 | -5.53% |
| CC(C)(C)NC(=O)C(c1ccncc1)N(Cc1cccs1)C(=O)c1csnn1 (stereo not given) | -14% |
| Cn1c(=O)n(C)c2cc(NS(=O)(=O)c3cccs3)ccc21 | 5.68% |
| O=C1c2oc3ccccc3c(=O)c2C(c2cccs2)N1CCCN1CCOCC1 (stereo not given) | 16.3% |
| CCOCCCNc1nc2c(C)cccn2c(=O)c1/C=C1\SC(=S)N(C(C)CC)C1=O (stereo not given) | 3.39% |
| CN(C(=O)c1cc2n(n1)C(C(F)(F)F)CC(c1ccco1)N2)c1ccccc1 (stereo not given) | 2.19% |
| CCc1nnc(N/N=C/c2c(Cl)cccc2Cl)n1N | 1.62% |
| C/C(=N\NC(=O)c1ccccc1)c1cccc(Br)c1 | 4.52% |
| O=C1NC(=S)N/C1=C\c1ccccc1OCc1ccc(C(=O)O)cc1 | 14.7% |
| Cc1ccc(C)c(-n2c(SCC(=O)NC(C(=O)O)C(C)C)nnc2-c2cccc(Cl)c2)c1 (stereo not given) | 0.37% |
| CNC(=S)N/N=C/c1ccc(-c2ccc(Cl)c([N+](=O)[O-])c2)o1 | 3.04% |
| O=C(NCc1ccccn1)C1C2C=CC(C2)C1C(=O)Nc1ccc(F)cc1 (stereo not given) | 18.1% |
| Cc1nn(-c2ccccc2)c(C)c1N | -5.19% |
| COc1cc(OC)cc(C(=O)NC(=S)NCc2ccco2)c1 | 5.49% |
| N#Cc1c(N2C(=O)Nc3ccccc3N2O)sc2c1CCCCCC2 | 11.8% |
| COc1ccc(S(=O)(=O)Nc2cc(Cl)ccc2OC)cc1 | 4.45% |
| COCC(=O)Nc1cc(C(=O)NCCc2ccccc2)ccc1Cl | -6.24% |

| SMILES | inhibition |
| --- | --- |
| CSc1ncc(Cl)c(C(=O)Nc2nnc(SC/C=C/c3ccccc3)s2)n1 | 30% |
| CCn1c(SCC(=O)N2CCCC2)nnc1-c1ccc(S(=O)(=O)N2CCCCCC2)cc1 | 17.8% |
| COC(=O)C1=NN(C(=O)c2ccc(Br)cc2)C(O)(C(C)(C)C)C1 (stereo not given) | 53.2% |
| CCOc1cc(C=C2C(=O)c3ccccc3C2=O)ccc1OCC(=O)Nc1ccc(C)cc1 | 2.91% |
| NC(=O)N/N=C/c1cc(Br)ccc1OC(=O)c1ccccc1 | 6.38% |
| Cc1ccc(-n2c(C)nc3c(cnn3-c3ccc(C)c(C)c3)c2=O)cc1C | 2.27% |
| OCCN1CCN(CCOc2ccccc2-c2ccccc2)CC1 | -1.14% |
| COc1cc(NS(=O)(=O)c2ccc(NC(=S)NC(=O)c3ccco3)cc2)nc(OC)n1 | 16.3% |
| Cc1cc(C2=CC(C)(c3cc(C)oc3C)Nc3nc(C(F)(F)F)nn32)c(C)o1 (stereo not given) | 6.98% |
| Cc1ccc(S(=O)(=O)Oc2ccccc2/C=N/NC(=O)c2nn(C)cc2[N+](=O)[O-])cc1 | 9.1% |
| CCO/C=C1/C(=O)N(c2ccc(OC)cc2)C(=O)c2ccccc21 | 4.8% |
| O=C1Nc2ccccc2S/C1=C/Nc1cccc(Cl)c1 | -0.46% |
| O=C(O)c1ccc(NS(=O)(=O)c2cc(Cl)ccc2Cl)cc1 | 5.33% |
| COC(=O)CSc1ncnc2scc(-c3ccccc3)c12 | 8.48% |
| CCCc1nnc(NC(=O)CCC(=O)N2CCN(S(=O)(=O)c3ccc(C)cc3)CC2)s1 | 3.35% |
| N=c1c(C(=O)NCc2ccc(F)cc2)cc2c(=O)n3ccccc3nc2n1CCCN1CCOCC1 | 5.69% |
| Cc1c(Cl)cccc1NC(=S)NCCc1ccccn1 | 20.7% |
| COc1cc(NS(=O)(=O)c2ccc(NC(=S)NC(=O)C(C)(C)C)cc2)nc(OC)n1 | 4.8% |
| CCOC(=O)CSc1nc2cc(C(=O)NCc3ccco3)ccc2c(=O)n1-c1ccc(F)cc1 | 4.72% |
| COC(=O)CN1C(=O)C2(C(C#N)=C(N)Oc3c2c(C)nn3-c2ccccc2)c2ccccc21 (stereo not given) | 4.95% |
| COc1ccccc1C(=O)Nn1c(-c2cccs2)nc2ccccc2c1=O | 10.4% |
| CC1CCCN(C(=O)CSc2nnc(-c3ccc(S(=O)(=O)N4CCOCC4)cc3)n2C)C1 (stereo not given) | 0.7% |
| CN(CC(=O)NC1CCCCC1)S(=O)(=O)c1ccc(Cl)cc1 | -0.77% |
| COCc1c(Br)c(C)nc(OCC(=O)N/N=C/c2cc(C)n(-c3ccc([N+](=O)[O-])cc3)c2C)c1C#N | 12% |

| SMILES | inhibition |
| --- | --- |
| O=C(CCc1nnc(Cc2c[nH]c3ccccc23)o1)NC(C1CC1)C1CC1 | 1.78% |
| CCOC(=O)C(NC(=O)C1CCCN1C(=O)OCc1ccccc1)C(=O)OCC (stereo not given) | -8.77% |
| CCC(CC)NC(=O)c1cccc(Br)c1 | 4.75% |
| CCCCn1c(N)c(S(=O)(=O)c2ccc(C)cc2)c2nc3ccccc3nc21 | 12.5% |
| COc1cccc(NS(=O)(=O)c2ccc3c(c2)C2C=CCC2C(c2ccc(C(=O)O)cc2)N3)c1 (stereo not given) | 22.8% |
| COc1ccc(NC(=O)C2OC3OC(C)(C)OC3C3OC(C)(C)OC23)cc1 (stereo not given) | 6.98% |
| O=C(NCCc1ccccc1)C1CCN(C(=O)c2sccc2-n2cccc2)CC1 | 5.4% |
| C=CCOc1ccc(C(=O)N(Cc2ccc(N(C)C)cc2)C2CCS(=O)(=O)C2)cc1 (stereo not given) | 13% |
| NC(CC(=O)O)c1ccc(F)cc1 (stereo not given) | 0.38% |
| Cc1nc(NCc2ccco2)c2oc3ccccc3c2n1 | 25.6% (active) |
| O=C1/C(=C/C=C/c2ccco2)SC(=S)N1c1ccc(O)cc1 | 15.5% |
| CCCCn1c(NC(=O)c2ccc(Br)o2)c(S(=O)(=O)c2ccccc2)c2nc3ccccc3nc21 | 8.47% |
| Cc1ccc(-n2c(N)c(C(=O)N3CCOCC3)sc2=S)cc1 | -1.83% |
| Cc1nnc(SCC(=O)N2CCN(C(=O)c3ccco3)CC2)n1-c1ccccc1 | -1.57% |
| COC(=O)c1cc(=O)n(Cc2ccc3c(c2)OCO3)c(=Nc2ccccc2)s1 | 26.5% (active) |
| COc1ccc(C(=O)NCCCN2CCOCC2)cc1S(=O)(=O)N1CCCc2ccccc21 | -1.32% |
| O=S(=O)(Nc1nc2ccccc2nc1Nc1ccc2c(c1)OCCO2)c1cccs1 | 47.2% (active) |
| Cc1cc(SCC(=O)N/N=C/c2ccc(O)c(O)c2O)c(C)cc1Br | 39% |
| COC(=O)[C@@H]1CC[C@H](C)[C@@H](c2ccc(C)cc2)N1C(=O)c1ccc(/C=N/OC[C@@H](O)[C@H]2O[C@@H]3OC(C)(C)O[C@@H]3[C@H]2O)cc1 | 7.48% |
| C=CCOC(=O)C(=O)/C=C/c1csc2ccccc12 | 1.93% |
| COc1ccc(C2c3c(-c4ccccc4)n[nH]c3C(=O)N2c2ccc(C(=O)O)cc2)cc1 (stereo not given) | 5.67% |
| O=C(CCCCl)OCc1cn(-c2ccc(Cl)cc2)nn1 | 8.74% |
